Common to all, as to experiment: NCI-60 one-dose screen, 48 h (100 = growth as untreated, 0 = no growth, -100 = all killed)
The subject of one test is SK-MEL-2 melanoma. The settings on record: 10 µM unless noted.
The next test deals with EKVX NSCLC. The settings on record: 10 µM unless noted.
For another test, the system named is SN12C renal. The following applies: 10 µM unless noted.
The subject of a further test is UO-31 renal. The settings on record: 10 µM unless noted.
A further test relates to TK-10 renal. The settings on record: 10 µM unless noted.
Another test relates to ACHN renal. The following applies: 10 µM unless noted.
The next test deals with CAKI-1 renal. The settings on record: 10 µM.
For a further test, the system named is A498 renal. The following applies: 10 µM unless noted.
The test system of a further test is CCRF-CEM leukemia. The settings on record: 10 µM unless noted.
The test system of the next test is MOLT-4 leukemia. The following applies: 10 µM unless noted.
Another test has as its system RPMI-8226 leukemia. The settings on record: 10 µM unless noted.
Another test has as its system OVCAR-8 ovarian. The following applies: 10 µM unless noted.
The next test concerns OVCAR-5 ovarian. The settings on record: 10 µM unless noted.
The test system of the next test is OVCAR-4 ovarian. The settings on record: 10 µM unless noted.
Another test relates to SK-OV-3 ovarian. The following applies: 10 µM unless noted.
A further test relates to IGROV1 ovarian. The following applies: 10 µM unless noted.
Another test concerns NCI/ADR-RES ovarian. The following applies: 10 µM unless noted.
The subject of another test is SR leukemia. The settings on record: 10 µM unless noted.
The test system of another test is OVCAR-3 ovarian. The settings on record: 10 µM unless noted.
A further test deals with HS 578T breast. The settings on record: 10 µM unless noted.

This is part of a sample that, as a whole, favours compounds with a hit. Of some 83,000 tested, about 20% had one in any assay.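 Activity criterion: percent growth below 10, measured after cells in 96-well plates were exposed to a single compound concentration for 48 hours.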 Values without a mark were called inactive. The source made the active and inactive calls.

In the case of `COc1ccc(C2CC(c3ccc(Nc4nc(NCCO)nc(Nc5ccc(Cl)cc5)n4)cc3)=Nc3c(N)nc(N)nc3N2)cc1` (stereo not drawn), the growth in the test on SK-MEL-2 melanoma was 89.5%; in the test on EKVX NSCLC, 107%; in the test on SN12C renal it was 85.1%; in the test on UO-31 renal, 56.2%; with TK-10 renal, 107%; with ACHN renal it was 90.1%. In addition, the growth was 61.1% in the test with CAKI-1 renal; 42.7% with A498 renal; -17.9% (active) with CCRF-CEM leukemia; 3.14% (active) with MOLT-4 leukemia; -4.52% (active) in the test with RPMI-8226 leukemia; 40% in the test with OVCAR-8 ovarian. In addition, the growth with OVCAR-5 ovarian is 121%; in the test with OVCAR-4 ovarian it was 66.9%; in the test with SK-OV-3 ovarian, 112%; with IGROV1 ovarian, 74%; in the test with NCI/ADR-RES ovarian, 76%.
Regarding `CCN1C(=O)N(CC)C2SC(N/N=C/c3ccc(OC)cc3)=NC21` (stereo not drawn), the growth in the test on SK-MEL-2 melanoma is 61.4%; with EKVX NSCLC, 41.8%; in the test with SN12C renal it was 24.3%; in the test with UO-31 renal, 43.5%; in the test on TK-10 renal, 72.8%; with ACHN renal it was 31.3%. Besides, the growth in the test with CAKI-1 renal was 48.7%; in the test with CCRF-CEM leukemia, 13.1%; in the test with MOLT-4 leukemia, 10.1%; in the test with SR leukemia it was 19.3%; with RPMI-8226 leukemia, 17.6%; with OVCAR-8 ovarian, 26%. The growth with OVCAR-5 ovarian is 36.8%; with OVCAR-4 ovarian it was 69.1%; with SK-OV-3 ovarian it was 62.4%; in the test on IGROV1 ovarian, 23.2%; in the test with OVCAR-3 ovarian it was -13.1% (active); in the test on HS 578T breast, 31.9%. For the same compound, the growth in the test on NCI/ADR-RES ovarian is 2.95% (active).
Take `Cn1c2ccc(Br)cc2c2c3c(c4c5cc(F)ccc5oc4c21)C(=O)N(O)C3=O`: the growth was 110% with SK-MEL-2 melanoma; 90.1% in the test with EKVX NSCLC; 90.2% in the test with SN12C renal; 75.4% in the test on UO-31 renal; 142% in the test with TK-10 renal; 78% in the test on ACHN renal. Further, the growth in the test with CAKI-1 renal is 69.2%; in the test with A498 renal, 94.2%; in the test with CCRF-CEM leukemia, 14.7%; with MOLT-4 leukemia, 43%; with RPMI-8226 leukemia, 76.7%; in the test on OVCAR-8 ovarian it was 75.1%. For the same compound, the growth with OVCAR-5 ovarian is 108%; in the test with OVCAR-4 ovarian it was 103%; in the test with SK-OV-3 ovarian, 90.2%; in the test with HS 578T breast, 92.8%; in the test on NCI/ADR-RES ovarian it was 75.5%.
Take `COc1ccc2c(c1)c(-c1nnc(N)nc1-c1cn(C)c3ccccc13)cn2C`: the growth is 95.2% in the test with SK-MEL-2 melanoma; 92.7% in the test on EKVX NSCLC; 93.2% in the test on SN12C renal; 70.8% with UO-31 renal; 94.1% in the test on TK-10 renal; 94.5% in the test with ACHN renal. For the same compound, the growth in the test on CAKI-1 renal is 75.7%; with CCRF-CEM leukemia, 93.9%; in the test with MOLT-4 leukemia it was 94.4%; in the test on SR leukemia, 84.7%; in the test with RPMI-8226 leukemia, 105%; in the test with OVCAR-8 ovarian it was 103%. The growth in the test with OVCAR-5 ovarian was 86.5%; in the test on OVCAR-4 ovarian it was 91.3%; in the test on SK-OV-3 ovarian it was 102%; in the test on IGROV1 ovarian it was 95.1%; with OVCAR-3 ovarian it was 96.8%; in the test on HS 578T breast, 91.2%. Also, in the test with NCI/ADR-RES ovarian, the growth is 90.5%.
Take `CCCCCCNC(=O)Oc1ccc(/C(=C(/C)c2ccc(OC)cc2)c2ccc(OCCN3CCCC3)cc2)cc1`: the growth in the test with SK-MEL-2 melanoma is 93.4%; in the test on EKVX NSCLC, 79.5%; in the test on SN12C renal it was 82.3%; in the test on UO-31 renal it was 38.7%; in the test on TK-10 renal, 116%; with ACHN renal, 84.3%. Besides, the growth is 87% in the test with CAKI-1 renal; 62.4% in the test with CCRF-CEM leukemia; 30.4% in the test with MOLT-4 leukemia; 5.51% (active) with SR leukemia; 16.8% in the test with RPMI-8226 leukemia; 86.6% in the test with OVCAR-8 ovarian. Also, the growth with OVCAR-5 ovarian was 81.5%; with OVCAR-4 ovarian, 84.8%; in the test on SK-OV-3 ovarian, 97.9%; in the test on IGROV1 ovarian it was 65.7%; in the test on OVCAR-3 ovarian it was 89.8%; in the test on HS 578T breast, 83.7%. Further, in the test with NCI/ADR-RES ovarian, the growth is 77%.
Regarding `CCOC(=O)C1=C(C)N=C2Sc3ccccc3N2C1c1ccccc1` (stereo not drawn), the growth is 89.7% in the test with SK-MEL-2 melanoma; 67.6% in the test on EKVX NSCLC; 93.4% with SN12C renal; 64.7% in the test on UO-31 renal; 110% in the test on TK-10 renal; 88% in the test on ACHN renal. Further, the growth was 65.6% with CAKI-1 renal; 86.2% in the test on CCRF-CEM leukemia; 87.2% in the test with MOLT-4 leukemia; 83.8% with SR leukemia; 73.4% in the test with RPMI-8226 leukemia; 96.6% in the test on OVCAR-8 ovarian. The growth in the test on OVCAR-5 ovarian is 102%; in the test with OVCAR-4 ovarian, 91.9%; in the test with SK-OV-3 ovarian, 125%; in the test with IGROV1 ovarian, 77.3%; in the test on OVCAR-3 ovarian, 98.4%; in the test with HS 578T breast, 93.5%. The growth with NCI/ADR-RES ovarian was 82.3%.
On to `COc1ccc(Cn2cc3c(c2-c2ccccc2)CCCc2cnoc2-3)cc1`, for which the growth in the test with SK-MEL-2 melanoma is 80.2%; with EKVX NSCLC, 69.2%; with SN12C renal, 79.8%; with UO-31 renal, 57.1%; in the test on TK-10 renal, 91.8%; in the test with ACHN renal, 58.9%. The growth in the test on CAKI-1 renal is 46.1%; in the test with CCRF-CEM leukemia it was 61.3%; in the test on MOLT-4 leukemia it was 61.7%; in the test with SR leukemia, 21.1%; in the test on RPMI-8226 leukemia it was 59.8%; in the test on OVCAR-8 ovarian, 78.8%. Further, the growth in the test on OVCAR-5 ovarian is 80.7%; in the test with OVCAR-4 ovarian, 90.2%; with SK-OV-3 ovarian it was 83.7%; in the test on IGROV1 ovarian it was 51.5%; in the test with OVCAR-3 ovarian it was 22%; with HS 578T breast it was 64.9%. Further, the growth in the test with NCI/ADR-RES ovarian is 29.8%.
With `N#Cc1c(NC(=O)c2ccc(F)c(Cl)c2)sc2c1CCC(=O)C2`, the growth in the test with SK-MEL-2 melanoma was 18.3%; in the test on EKVX NSCLC, 13.1%; in the test on SN12C renal, 4.43% (active); in the test with UO-31 renal, -99% (active); in the test with TK-10 renal, 15.3%; in the test on ACHN renal it was -98.8% (active). Further, the growth was -67% (active) with CAKI-1 renal; 8.21% (active) in the test on CCRF-CEM leukemia; 3.13% (active) in the test on MOLT-4 leukemia; 0.0131% (active) with SR leukemia; 0.133% (active) in the test with RPMI-8226 leukemia; 16.6% in the test with OVCAR-8 ovarian. In addition, the growth in the test on OVCAR-5 ovarian was -14.6% (active); in the test with OVCAR-4 ovarian it was -52% (active); with SK-OV-3 ovarian, 25.8%; in the test on IGROV1 ovarian, -25.7% (active); in the test with OVCAR-3 ovarian, -47.3% (active); in the test with HS 578T breast it was -2.33% (active). Besides, the growth in the test with NCI/ADR-RES ovarian is -11.8% (active).
